Laboratory results as given in PubChem BioAssay AID588342 (National Center for Advancing Translational Sciences (NCATS), 2011).
In all, about 360,000 compounds went through this assay and about 25,000 (6.9%) were called active. Roughly 9% stayed inconclusive and do not appear here. The list comes from a sample in which actives are over-represented; it also holds similar structures and randomly drawn compounds. A number with no mark means an inactive call. Calls come from the whole dose curve; as a rule, active = well fitted inhibition curve with a large enough effect; inconclusive = small, poorly fitted or top-dose-only effect; inactive = flat fitted curve, though single readings scatter.

Target: Luciferin 4-monooxygenase (Photinus pyralis) (UniProt P08659)
Experiment: qHTS profiling assay for firefly luciferase inhibitor/activator using purifed enzyme and Km concentrations of substrates (counterscreen for miR-21 project); note: nearly all actives have a fitted effect of over 55% in size;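 for activity change, negative = inhibition: plate controls were vehicle for no effect and reference inhibitor for full effect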
Conditions: purified FLuc, luminescence inhibition; series mostly up to 57.5 µM; activity change, negative = inhibition: at the top concentration
Procedure, shortened: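 Biochemical qHTS of compounds, final roughly 60 µM downward over six points, against 10 nM purified firefly luciferase using Km concentrations of substrates (10 uM D-luciferin, 10 uM ATP) in Tris acetate pH 7.5 buffer; luminescence output.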
Potency is the fitted concentration of half-maximal effect.

Luciferin 4-monooxygenase (Photinus pyralis), sequence (P08659 whole entry, looked up): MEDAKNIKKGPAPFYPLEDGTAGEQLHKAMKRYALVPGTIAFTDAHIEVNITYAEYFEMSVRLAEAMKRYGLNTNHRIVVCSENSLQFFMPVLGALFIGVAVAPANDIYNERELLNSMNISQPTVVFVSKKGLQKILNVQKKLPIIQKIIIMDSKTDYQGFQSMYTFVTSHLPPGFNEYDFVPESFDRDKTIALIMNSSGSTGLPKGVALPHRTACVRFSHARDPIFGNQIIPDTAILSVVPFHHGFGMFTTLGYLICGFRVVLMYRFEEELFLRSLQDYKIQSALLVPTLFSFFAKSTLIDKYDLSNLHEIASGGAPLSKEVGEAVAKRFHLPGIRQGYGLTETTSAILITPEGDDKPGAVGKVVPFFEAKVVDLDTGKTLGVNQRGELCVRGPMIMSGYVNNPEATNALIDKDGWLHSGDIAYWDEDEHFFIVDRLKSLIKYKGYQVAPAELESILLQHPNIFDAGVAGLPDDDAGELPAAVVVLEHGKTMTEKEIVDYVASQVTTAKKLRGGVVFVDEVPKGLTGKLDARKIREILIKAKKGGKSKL

SMILES | activity change, negative = inhibition [%] | Potency
O=C(/C=C/c1ccc(N2CCOCC2)cc1)c1ccccc1 |  | 0.953 µM (active)
COc1ccc2c(c1)CCc1c(C(=O)Nc3c(C)n(C)n(-c4ccccc4)c3=O)noc1-2 |  | 23.9 µM (active)
CCOc1ccc(CNC(=O)c2ccc3c(c2)nnn3C2CCCC2)cc1 | -17 | 
Cc1ccn2c(=O)c(C(=O)NCCC3=CCCCC3)c(O)nc2c1 | 6.04 | 
O=C(Nc1ccc2c(c1)OCCO2)c1ccc(Cl)c(S(=O)(=O)N2CCCCC2)c1 |  | 13.5 µM (active)
Cc1ccccc1C(=O)Nc1nnc(S(=O)(=O)N(C)c2ccc(Cl)cc2)s1 | -8.25 | 
COc1ccccc1N1CCN(C(=O)CSc2nnc(-c3ccoc3C)o2)CC1 | -1.48 | 
CN(CC(=O)NCCN1CCOCC1)S(=O)(=O)c1ccc(F)cc1 | 2.29 | 
Cc1nn(-c2ccccc2)c(-n2cccc2)c1C(=O)O | -0.636 | 
CCOC(=O)c1cn(Cc2cccc(C)c2)nn1 | 2.45 | 
CCN(c1ncnc2c1cnn2-c1ccc(C)cc1)C1CCCCC1 |  | 2.13 µM (active)
COc1ccc(CNC(=O)C2CCN(C(=O)c3ccccc3)CC2)cc1 | 3.37 | 
O=C(Nc1ccc(N2CCOCC2)c(Cl)c1)c1ccc(S(=O)(=O)N2CCOCC2)cc1 | 2.53 | 
CCOC(=O)c1ccc(CSc2nnc3cc(C)c4ccccc4n23)cc1 | -16.9 | 
Cc1cc(C)c2oc(C(=O)Nc3ccc(S(=O)(=O)N(C)c4ccccc4)cc3)cc(=O)c2c1 | 5.08 | 
CCCc1ccc(OCC(O)CN2CCN(CCO)CC2)cc1 (stereo unspecified) | -1.45 | 
CNS(=O)(=O)c1cccc(C(=O)OCC(=O)N2c3ccccc3NC(=O)C2(C)C)c1 | 8.6 | 
Cc1onc(-c2ccc(F)cc2F)c1C(=O)Nc1cccc(C(F)(F)F)c1 | -0.0598 | 
O=C1/C(=C/c2ccc(F)cc2)SC(=S)N1CCCC(=O)N1CCCCC1CCO (stereo unspecified) | -5.92 | 
Cc1csc(SCC(=O)Nc2sccc2C#N)n1 |  | 2.13 µM (active)
Cc1oc(-c2ccccc2F)nc1CN1CCC(C(=O)NCCc2ccc(Cl)cc2)CC1 | -14.6 | 
Nc1c(N(Cc2ccco2)C(=O)c2cccc(F)c2)c(=O)[nH]c(=O)n1Cc1ccccc1 | 2.26 | 

SMILES | activity change, negative = inhibition [%] | Potency
COc1ccc(NS(=O)(=O)c2ccc(NC(=S)NC(=O)/C=C/c3ccc(C)cc3)cc2)nn1 | -2.64 | 
COc1ccc2[nH]c3ccc(OC)cc3c2c1 |  | 21.3 µM (active)
CCOC(=O)C1=C(c2ccccc2)Nc2ncnn2C1c1ccc(Cl)cc1 (stereo unspecified) | -10 | 
CNC(=O)c1ccc(-c2nc(CN3CCc4ccccc43)c(C)o2)cc1 | -0.293 | 
Cc1ccc(-c2onc(C)c2C)cc1S(=O)(=O)Nc1ccccn1 | -14.3 | 
CCN(CC)S(=O)(=O)c1ccc(C)c(NC(=O)COc2ccc(Br)cc2Cl)c1 | 3.98 | 
COc1ccc(CC(=O)Nc2nnc3n2CCS3)cc1OC | -3.34 | 
CCOC(=O)C(=O)Nc1nc(-c2ccccc2)c(CC)s1 | 3.83 | 
CC(=O)c1ccc(N2Cc3ccccc3C2)cc1 |  | 10.7 µM (active)
COC(=O)c1scc(-c2ccc(C)cc2)c1S(=O)(=O)Nc1cc(Cl)c(OC)cc1OC | -2.24 | 
COc1ccc(-n2nc(C(=O)NCCc3ccc(Cl)cc3)c3c4ccccc4n(C)c3c2=O)cc1Cl | -1.63 | 
COc1ccc(CN2CCc3nc(Nc4ccccc4)ncc3C2)c(OC)c1OC | 2.56 | 
c1cc(-n2cnnn2)ccc1NC1=NCCC1 | -0.318 | 
COc1ccc(-c2nc3c4ccccc4n(CC(=O)Nc4ccc(C(C)=O)cc4)c(=O)n3n2)cc1 | 5.2 | 
CCN(CC)c1ccc(NC(=O)CN2CCN(CC(=O)Nc3ccc(Cl)cc3)CC2)cc1 | -6.9 | 
COc1cccc(CNC(=O)C(NS(=O)(=O)c2ccc3nc(C)sc3c2)C(C)C)c1 (stereo unspecified) | -1.94 | 
COc1ccccc1C(=O)OCC(=O)NCCNC(=O)COC(=O)c1ccccc1OC | -0.745 | 
CCOC(=O)[C@H]1[C@H]2COc3cc(OC)ccc3[C@@H]2N2C(=O)N(c3ccc(Br)cc3)C(=O)[C@@]12C | 2.63 | 
Cn1c(=NC(=O)c2cnccn2)sc2ccccc21 |  | 4.78 µM (active)
CSc1nnc(-c2ccc(C(F)(F)F)cn2)o1 | -12.7 | 
CC(=O)N(C1=C(Cl)C(=O)c2ccccc2C1=O)c1ccc(C(=O)O)cc1 |  | 1.69 µM (active)
O=S(=O)(NCC(c1ccco1)N1CCOCC1)c1cc(F)ccc1F (stereo unspecified) | -3.23 | 

SMILES | activity change, negative = inhibition [%] | Potency
COc1ccc(Cc2nc3ccc(C(=O)NCc4ccccc4Cl)cc3o2)cc1 | -11 | 
CCN(c1ccccc1)S(=O)(=O)c1ccc(C(=O)Nc2nccs2)cc1 | -0.951 | 
O=C(Nc1ccc2oc(-c3ccccc3F)nc2c1)c1ccco1 |  | 6.01 µM (active)
Cc1ccc(SCCSc2ncccn2)cc1 |  | 1.69 µM (active)
CN(CC(=O)Nc1ccc(F)cc1)CC(=O)N1CCCCC1 | 13.3 | 
CC(=O)OCc1cc2cc(C)ccc2[nH]c1=O | 0.564 | 
Oc1ccc(/C=N/NC2=NCCCCC2)c(O)c1 |  | 13.5 µM (active)
Cc1ccc(S(=O)(=O)N2CCOCC2)cc1NC(=O)CSc1nnc(N)s1 | 2.58 | 
CCCCc1nn2c(=O)cc(COC(=O)c3cccc(NC(=O)COc4ccccc4)c3)nc2s1 | -7.88 | 
CCn1c(=O)c(=O)n(CC)c2cc(N3CCCCC3)c(NC(=O)c3ccc(Cl)cc3)cc21 | 2.47 | 
CCCn1c(C2CCCN2c2nc(-c3ccc(OC)cc3)cs2)nc2ccccc21 (stereo unspecified) | -4.67 | 
COc1ccc(C(=O)NC2CC2)cc1OC1CCN(Cc2cnn(C)c2)CC1 | 4.8 | 
COc1ccc(CNC(=O)CSc2n[nH]c(-c3ccc(F)cc3)n2)cc1 | -15.8 | 
O=C(CSc1cn(CC(=O)N2CCOCC2)c2ccccc12)Nc1ccccc1 | -4.95 | 
CC(=O)Nc1ccc(NC(=O)CCCc2nc(-c3ccc(C(C)(C)C)cc3)no2)cc1 |  | 2.69 µM (active)
Cc1cc(OC(C)C(=O)Nc2ccc(S(=O)(=O)Nc3onc(C)c3C)cc2)cc(C)c1Cl (stereo unspecified) | -0.156 | 
CCOc1ccc(S(=O)(=O)Nc2ccc(C(=O)NCCCN3CCCC3=O)cc2)cc1 | 0.869 | 
COc1ccc(S(=O)(=O)N2CCCCC2)cc1C(=O)NC1CCS(=O)(=O)C1 (stereo unspecified) | -0.412 | 
CCOc1cccc(C(=O)Nc2cnn(Cc3ccccc3)c2)c1 | -18.7 | 
COc1ccc(NC(=O)c2ccccc2CC[N+](=O)[O-])cc1 | 1.33 | 
N#Cc1ccc(C(=O)Nc2cccc3cccnc23)c(F)c1 | 1.03 | 
CCOc1ccc(C(=O)Nc2nccs2)cc1[N+](=O)[O-] | -17.8 | 
